The results in this text go back to ChEMBL document CHEMBL1157539, “Thousands of chemical starting points for antimalarial lead identification” (Nature, 2010).

For the first test, the system named is Plasmodium falciparum. As to the kind of experiment: GSK_TCMDC: Inhibition of Plasmodium falciparum Dd2 in whole red blood cells, using parasite LDH activity as an index of growth. Test compounds present at 2uM. The format is functional.
As to `Cc1cc(C)c(NC(=O)NC2CCN(CCCCCNC(=O)/C=C/c3ccc(Cl)c(Cl)c3)CC2)c(C)c1`, the Inhibition – broadly, the share of the control response that was lost under treatment – amounted to 17%.

Compound `Cl.Oc1ccc(Nc2nc(N3CCCC3)c3ccccc3n2)cc1` returned an Inhibition of 100%.

As to `CCCSc1nc2c(c(=O)n1Cc1ccco1)C1(CCCCC1)Cc1ccccc1-2`, the Inhibition came to 95%.

As to `CC(=O)c1ccc(NC(=O)Nc2ccc(N(C)c3ccnc(Nc4cccc(CS(C)(=O)=O)c4)n3)cc2)cc1`, the Inhibition is 98%.

Turning to `CCNc1cc(C(=O)N[C@@H](Cc2ccccc2)[C@H](O)CN[C@H](C)c2ccccc2)cc(N2CCCC2=O)c1`, the Inhibition is recorded as 99%.

`O=C(Nc1ccc(N2CCCCC2)c(Cl)c1)c1ccc(Br)o1` returned an Inhibition of 94%.

For another test, the system named is HepG2. As to the kind of experiment: GSK_TCMDC: Percent inhibition of human HepG2 cell line. Test compounds present at 10uM. The format is functional.
Turning to `C=CCN1C(=O)CN(S(=O)(=O)c2ccc(-n3nc(C)cc3C)cc2)C1=S`, the Inhibition stood at 5%.

As to `Cc1[nH]c2ccccc2c1C(=O)C(C)Sc1nnc(-c2ccccc2Br)[nH]1` (stereo unspecified), the Inhibition was 0%.

As for `CS(=O)(=O)NCCCNCc1ccc(-c2cccc(-c3nc4cc(C(F)(F)F)ccc4[nH]3)c2)cc1.O=C(O)C(F)(F)F`, the Inhibition came out at 17%.

In turn, `COc1ccc2nccc([C@@H](O)CN3CCC(NC(=O)Cc4cc5ccccc5s4)CC3)c2c1` yielded an Inhibition of 16%.

On to `Cc1cc(I)ccc1Nc1nc2nonc2nc1Nc1ccc(I)cc1C`, for which the Inhibition came out at 78%.

With `CCN(CCCN1CCCCC1)c1cc(C)nc(Nc2ccc(F)c(C(F)(F)F)c2)n1.O=C(O)C(F)(F)F`, the Inhibition amounted to 32%.

Regarding `COc1ccc(-c2cn3c(C(=O)Nc4ccccc4Cl)c(-c4ccccc4)c4c3n2CCCC4)cc1`, the Inhibition is 7%.

Consider `Cc1[nH]c(C)c(-c2ccc(-c3cccc(OC(F)(F)F)c3)nc2)c(=O)c1Cl`, for which the Inhibition came to 30%.

On to `COc1ccc(NC(=O)[C@H](C)Nc2cc(C)nc(NCC3CCCCC3)n2)cc1.O=C(O)C(F)(F)F`, for which the Inhibition is given as 12%.

Consider `O=c1cc(NCCCNCc2ccc(C(F)(F)F)c(F)c2)[nH]c2ccccc12`, for which the Inhibition was found to be 5%.

`CCc1cn2c3c(cc(C(=O)N[C@@H](Cc4cccc(F)c4)[C@H](O)CNC4CC4)cc13)N(C)S(=O)(=O)CC2.O=CO` came in with an Inhibition of 2%.

The compound `Cc1cc(N/N=C/c2cccc([N+](=O)[O-])c2)c2ccccc2n1` returned an Inhibition of 0%.

In turn, `CCOC(=O)Nc1cc(-c2csc(N=C(N)N)n2)cc([N+](=O)[O-])c1` gave an Inhibition of 12%.

`O=C(NC1CCN(Cc2ccsc2)CC1)c1ccc(-c2cccc(C(F)(F)F)c2)s1.O=C(O)C(F)(F)F` came in with an Inhibition of 48%.

As to `COc1ccc(-c2cc(C(=O)Nc3ccc(CCCN(C)Cc4ccc(OC)c(OC)c4)cc3)c3ccccc3n2)cc1`, the Inhibition was found to be 40%.

As for `Cl.N#Cc1ccc2c(c1)CCN(CCC1CCC(NC(=O)/C=C/c3ccc(Cl)c(Cl)c3)CC1)CC2` (stereo unspecified), the Inhibition is reported as 31%.

In turn, `O=[N+]([O-])c1ccc(-c2ccc(C=NNc3nc(Nc4ccccc4)nc(Nc4ccccc4)n3)o2)cc1` had an Inhibition of 0%.

`Cc1nc(-c2cccc(C(=O)N(Cc3cncn3Cc3cccc(C(F)(F)F)c3)CC3CC3)c2)cs1` came in with an Inhibition of 7%.

As for `CC1(C)[C@H]2CC[C@@H](CNc3nc(NCCc4c[nH]cn4)nc(Nc4ccc5c(c4)OCO5)n3)[C@@H]1C2`, the Inhibition was 3%.

`SC(=Nc1ccc2c(c1)OCCO2)NN=Cc1ccccn1` returned an Inhibition of 55%.

In the case of `CCCCCCCCCCN1C(=O)C2C(CCCCNC(C)=O)NC3(C(=O)N(Cc4ccc(C(C)(C)C)cc4)c4ccccc43)C2C1=O` (stereo unspecified), the Inhibition is given as 3%.

In turn, `COc1ccc2nccc([C@@H](O)CN3CCC(NC(=O)c4cc5c(Cl)cc(Cl)cc5[nH]4)CC3)c2c1` showed an Inhibition of 22%.

For the compound `Cc1cc(N[C@@H](Cc2ccccc2)C(=O)Nc2ccccc2)nc(NCCN2CCCC2)n1.O=C(O)C(F)(F)F`, the Inhibition came out at 8%.

Compound `Cc1ccccc1CNc1noc(-c2sccc2Br)n1` registered an Inhibition of 0%.

The compound `Cc1[nH]cnc1Cc1ccc2c(c1O)c1ccccc1n2C` returned an Inhibition of 9%.

In turn, `CC(C)(C)NS(=O)(=O)c1cc(C(=O)N2CCC(CCN3CCC(O)(c4cccc(C(F)(F)F)c4)CC3)(c3cccc(F)c3)CC2)c(Cl)cc1F` yielded an Inhibition of 15%.

As for `CCN(CC)CCCC(C)Nc1ccnc2ccc(OC)cc12.Cl.O` (stereo unspecified), the Inhibition was 7%.

Regarding `Cc1cc(N2CCCC2)nc(Nc2ccc(NC(=O)c3ccccc3F)cc2)n1`, the Inhibition was determined as 36%.

`COc1cccc2c(C)cc(NCc3ccc(Cl)cc3)nc12` had an Inhibition of 7%.

Take `Cl.N#Cc1ccc2c(c1)CCN(CCC1CCC(NC(=O)Nc3ccnc4ccccc34)CC1)C2` (stereo unspecified): the Inhibition is reported as 38%.

In the case of `O=C(C=Cc1cn(-c2ccccc2)nc1-c1cccs1)N1CCN(c2ccncc2)CC1`, the Inhibition came to 31%.

On to `Cc1cccc2nc(-c3ccc(-c4cccc(CNCCCNS(C)(=O)=O)c4)cc3)[nH]c12.O=C(O)C(F)(F)F`, for which the Inhibition came out at 5%.

`NC(=S)Cc1ccc2c(c1)OCO2` returned an Inhibition of 43%.

On to `Cl.Nc1c2c(nc3ccc(NC(=O)Cc4ccccc4)cc13)CCCC2`, for which the Inhibition is recorded as 9%.

With `Cc1cc(C)c(NC(=O)NC2CCN(CCCCCNC(=O)/C=C/c3ccc(Cl)c(Cl)c3)CC2)c(C)c1`, the Inhibition is 30%.

In turn, `Cl.Oc1ccc(Nc2nc(N3CCCC3)c3ccccc3n2)cc1` showed an Inhibition of 10%.

In turn, `CCCSc1nc2c(c(=O)n1Cc1ccco1)C1(CCCCC1)Cc1ccccc1-2` had an Inhibition of 0%.

The compound `CC(=O)c1ccc(NC(=O)Nc2ccc(N(C)c3ccnc(Nc4cccc(CS(C)(=O)=O)c4)n3)cc2)cc1` displayed an Inhibition of 86%.

In the case of `CCNc1cc(C(=O)N[C@@H](Cc2ccccc2)[C@H](O)CN[C@H](C)c2ccccc2)cc(N2CCCC2=O)c1`, the Inhibition is 0%.

With `O=C(Nc1ccc(N2CCCCC2)c(Cl)c1)c1ccc(Br)o1`, the Inhibition came out at 0%.
